SMILES strings stand for the structures. Out of some 200,000 compounds screened, about 4,500 (2.2%) were called active. Another 12% or so got no clear call; they are omitted. Calls come from the whole dose curve; as a rule, active = well fitted inhibition curve with a large enough effect; inconclusive = small, poorly fitted or top-dose-only effect, or effect the other way; inactive = flat fitted curve, though single readings scatter. Shown is part of a subset that was picked to be rich in actives. The source holds several records for some structures; these can differ, active in one and inactive in another.
Potency is the fitted concentration of half-maximal effect.

Cruzipain (Trypanosoma cruzi), sequence (P25779 123-467 limits assumed): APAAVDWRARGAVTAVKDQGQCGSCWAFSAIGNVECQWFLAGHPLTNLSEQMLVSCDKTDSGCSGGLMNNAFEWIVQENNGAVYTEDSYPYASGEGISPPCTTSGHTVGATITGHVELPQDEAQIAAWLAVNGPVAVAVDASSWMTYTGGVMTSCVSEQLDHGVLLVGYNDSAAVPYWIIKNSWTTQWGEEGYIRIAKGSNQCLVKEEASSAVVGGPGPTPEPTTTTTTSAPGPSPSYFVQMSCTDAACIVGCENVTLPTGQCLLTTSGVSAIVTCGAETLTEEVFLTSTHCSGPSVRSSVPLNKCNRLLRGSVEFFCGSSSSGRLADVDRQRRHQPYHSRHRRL

This assay deals with Cruzipain (Trypanosoma cruzi) (UniProt P25779). Briefly: qHTS Assay for Promiscuous and Specific Inhibitors of Cruzain (without detergent).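 For max response, negative = inhibition: plate controls were enzyme without inhibitor for no effect and buffer without enzyme for full effect.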 Note: nearly all actives have a fitted effect of over 40% in size. The conditions noted are these: purified cruzain, Z-FR-AMC fluorescence, no detergent. The gist of the method:
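Purified cruzain at 1.5 nM, pre-incubated 15 min with compound at room temperature in 100 mM sodium acetate pH 5.5, 5 mM DTT, 0.00005% Triton X-100. Reaction started with 2 uM Z-FR-AMC; AMC fluorescence increase over 60 s gives rate.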
With `Cc1ccccc1N1CCN(CCCOc2ccc3c(C)cc(=O)oc3c2)CC1`, the max response, negative = inhibition was -15.8% (inactive).

As for `CCOc1cccc(NC(=O)c2ccc(F)c(S(=O)(=O)N(CC)c3cccc(C)c3)c2)c1`, the max response, negative = inhibition was -18% (inactive).

Turning to `CCCC1=Nc2cc(C(=O)NCc3ccco3)ccc2Sc2ccccc21`, the max response, negative = inhibition was -12.6% (inactive). On the same count and under the same terms, the value for `COC(=O)c1ccccc1NC(=O)c1cnn(-c2ccc(F)cc2)c1-n1cccc1` was 3.91% (inactive); that for `COC(=O)c1cc(NC(=O)CCc2c(C)nc3c4c(C)cc(C)nc4nn3c2C)cc(C(=O)OC)c1` was -14.1% (inactive). Regarding `Cc1ccc(/C=N/NC(=O)C2=NNC(c3ccccc3)(c3ccccc3)C2)c(O)c1`, the Potency is 20 µM (active).

With `CCOc1ccc(/C=N/NC(N)=S)cc1`, the max response, negative = inhibition was -8.04% (inactive). On the same count and under the same terms, next, `CCOc1cccc(C(=O)Nc2cccnc2)c1`: 1.56% (inactive); `CCc1ccccc1NC(=O)CSc1nc(C)c(C(=O)Nc2ccccc2)c(-c2ccc(Cl)cc2)c1C#N`: 4.27% (inactive). Still for that read-out and setting: the value for `O=C(CSc1nnc(Nc2ccccc2)s1)Nc1cccnc1Cl` was -18% (inactive); that for `Cc1ccc(S(=O)(=O)N2CCC(Oc3ccc(-n4cnnn4)cc3)CC2)cc1` was 8.75% (inactive); that for `CCOc1ccc(C(=O)c2cn(Cc3ccc(F)cc3)c3ccc(F)cc3c2=O)cc1` was 3.78% (inactive). Same read-out and setting: next, `O=C(Cn1nc(Cc2cccnc2)c2ccccc2c1=O)N1CCN(c2ccccc2F)CC1`: -3.19% (inactive). For `Cc1cccc(NC(=O)c2sc(-c3ccccc3)nc2-c2ccc([N+](=O)[O-])cc2)c1`, the Potency is 20 µM (active). As for `CNC(=S)NNC(=O)c1sccc1OCc1ccccc1`, the max response, negative = inhibition is -0.842% (inactive). On the same count and under the same terms, next, `Cc1ccc(-n2c(C)cc(/C=N\NC(=O)CC(=O)NC(C)C)c2C)cc1`: -4.29% (inactive).

Regarding `CCc1ccc(S(=O)(=O)n2ccnc2)cc1`, the max response, negative = inhibition was 3.23% (inactive).

Regarding `COc1ccc(F)cc1S(=O)(=O)Nc1ccc2c(c1)OCO2`, the max response, negative = inhibition was 9.18% (inactive).

Consider `CCCCCCC(=O)Nc1nc(C)c(-c2csc(Nc3cc(Cl)ccc3OC)n2)s1`, for which the Potency was 3.16 µM (active). For `CCCc1ccc(OCc2ccc(C(=O)N/N=C/c3cccc([N+](=O)[O-])c3)o2)c(OC)c1`, the Potency is 6.31 µM (active).

For `Cc1cc(C)nc(N(C#N)CC(=O)Nc2ccccc2)n1`, the max response, negative = inhibition was 5.89% (inactive). Consider `COc1ccc(C(=O)Cc2cnn(-c3ccccc3)c2)c(O)c1`, for which the max response, negative = inhibition was 4.15% (inactive). Consider `O=C(CSc1nccn1C1CCCC1)Nc1cc(C(F)(F)F)ccc1Cl`, for which the max response, negative = inhibition was 9.92% (inactive).

On to `O=C1CN(c2nc(-c3ccccc3)c3cc(Br)ccc3n2)c2ccccc2N1`, for which the Potency is 12.6 µM (active).

On to `COc1cccc(NC(=O)C(C)Oc2ccccc2)c1` (centres undefined), for which the max response, negative = inhibition is 2.56% (inactive).

Consider `COc1ccc(CNC(=O)c2cc3c(=O)[nH]c4ccccc4c3s2)cc1`, for which the max response, negative = inhibition is -0.0351% (inactive).

With `CCc1cc(C(N)=O)c(NC(=O)c2ccc(OC)cc2)s1`, the max response, negative = inhibition is -3.04% (inactive). In the case of `CCOc1cccc(C(=O)Nc2nnc(S(=O)(=O)N(C)c3ccc(C)cc3)s2)c1`, the max response, negative = inhibition is -15.4% (inactive). With `Cc1ccc(N=C2NC(=O)/C(=C/C=C/c3ccco3)S2)cc1C`, the max response, negative = inhibition was -3.89% (inactive). As for `COc1ccc(Cn2c(C(=O)O)c(CNCCc3cccs3)c3ccc(OC)cc32)cc1`, the max response, negative = inhibition is -3.19% (inactive). As to `O=C(CCSCc1ccccc1F)N1CCN(c2ccc(Cl)cc2)CC1`, the max response, negative = inhibition was 2.72% (inactive). On the same count and under the same terms, next, `COc1ccccc1CNC(=O)CCCCn1c(=O)c2ccccc2n(CC(=O)Nc2cc(Cl)ccc2C)c1=O`: -2.88% (inactive).

For `CCOc1ccc(NC(=O)CSc2ncnc3c2sc2ccccc23)cc1`, the Potency was 25.1 µM (active) and the max response, negative = inhibition was -8.47% (inactive). `CCOC(=O)c1sc(NC(=O)CSc2nc3c(c(=O)n2-c2ccccc2)SCC3)c(C(=O)OCC)c1C`: the max response, negative = inhibition is -25.7% (inactive). `c1ccc2sc(SCCSc3nc4ccccc4s3)nc2c1`: the max response, negative = inhibition was -3.12% (inactive).

In the case of `CCOC(=O)C1=C(O)CSC1=Nc1cccc(Cl)c1`, the max response, negative = inhibition is -9.26% (inactive).

With `COc1ccc(-c2nc3c4ccccc4n(CC(=O)Nc4ccc(C(C)=O)cc4)c(=O)n3n2)cc1`, the max response, negative = inhibition was 12.6% (inactive). Same read-out and setting: next, `COc1ccc(Nc2ncc3c(n2)CCN(C(=O)OC(C)(C)C)C3)cc1`: -2.11% (inactive). As to `COc1ccc(Br)cc1C(=O)NC(=S)Nc1cc(-c2nc3ccccc3[nH]2)ccc1C`, the Potency is 10 µM (active).

Take `COc1ccccc1/C=C/c1nc(C#N)c(NC(C)c2ccccc2)o1` (centres undefined): the max response, negative = inhibition was -27.6% (inactive). Regarding `O=C(COc1ccc2ccccc2c1)N1CCN(C(=O)c2cccs2)CC1`, the max response, negative = inhibition was 12.1% (inactive). As to `CCOC(=O)c1cn(CC(=O)Nc2ccc(C(C)C)cc2)nn1`, the max response, negative = inhibition is 3.14% (inactive).

As for `Cc1ccc(/C=N/NC(=O)CSc2nc3ccccc3o2)cc1`, the max response, negative = inhibition is -9.67% (inactive). On to `CCOc1ccc(NC(=O)CSc2nc3ccccc3c(=O)n2Cc2cccs2)cc1`, for which the max response, negative = inhibition is -21.1% (inactive). Take `COc1cccc(CNC(=O)c2ccc3c(c2)sc2nc(-c4cccc(OC)c4)cn23)c1`: the max response, negative = inhibition is -4.99% (inactive). For the compound `Clc1ccccc1CSc1nncn2c1cc1occc12`, the max response, negative = inhibition is -9.48% (inactive). For the compound `COc1ccc(Cl)cc1NC(=O)CCC(=O)c1ccc(C)cc1`, the max response, negative = inhibition is 4.58% (inactive). As for `CCc1nnc(NC(=O)CSc2nc3c(c(=O)n2-c2ccccc2OC)SCC3)s1`, the Potency is 12.6 µM (active). On to `CCOC(=O)C1=C(C)Nc2sc(C(=O)c3ccc(Br)cc3)c(N)c2C1c1ccc(C(=O)OC)cc1` (centres undefined), for which the Potency is 10 µM (active).

On to `CCNc1ncc2ncc(=O)n(CCc3ccccc3)c2n1`, for which the max response, negative = inhibition was 5.65% (inactive). Same read-out and setting: the value for `CCCNC(=O)CCC(=O)N1Cc2ccccc2Oc2ncccc21` was -4.94% (inactive). For the compound `COc1cccc2c1cc1c(=O)n(CC(=O)N3CCN(c4ccccc4)CC3)nc(C)n12`, the max response, negative = inhibition is -2.78% (inactive). As for `Nc1ccc(C(=O)OCC(=O)NC2CCCc3ccccc32)cc1[N+](=O)[O-]` (centres undefined), the max response, negative = inhibition was -1.06% (inactive). Take `COc1ccc(OCCCn2c(C)nc3cc(C)c(C)cc32)cc1`: the max response, negative = inhibition was 11.2% (inactive).

As for `O=c1cc(-c2ccccc2)n2c(SCc3ccccc3)nnc2[nH]1`, the max response, negative = inhibition was -3.24% (inactive). As to `Cc1ccc(N/C=C/C(=O)c2ccccc2)cc1C`, the max response, negative = inhibition is -22.6% (inactive). With `O=C(COC(=O)/C=C/c1cn(-c2ccccc2)nc1-c1cccnc1)Nc1ccc(Cl)cc1Cl`, the Potency is 10 µM (active). On to `Cc1nn(C)c2c1c(C(F)(F)F)cc(=O)n2C(C)C(=O)NCc1ccc(Cl)cc1` (centres undefined), for which the max response, negative = inhibition is -3.11% (inactive).

As for `Cc1ccc(-c2ccc(CCC(=O)O)n2-c2ccc(C(N)=O)cc2)cc1`, the max response, negative = inhibition is -3.67% (inactive). With `CS(=O)(=O)c1ccc(-c2nnc(NC(=O)c3ccc4c(c3)OCCO4)o2)cc1`, the max response, negative = inhibition was 0.217% (inactive). The same measure, in the same setting: the value for `Cc1ccc(C)c(Cn2c(C)c(CNCc3ccc(F)cc3)c(C(=O)O)c2C)c1` was 16.1% (inactive); that for `O=C(/C=C/c1ccco1)Nc1ccc(Oc2ccccc2)cc1` was -5.89% (inactive). Turning to `c1cnc(Nc2nc(-c3ccc4ccccc4c3)cs2)nc1`, the Potency is 3.98 µM (active). Regarding `N#Cc1nc(N)nc(N(c2ccccc2)c2ccccc2)n1`, the Potency is 1.58 µM (active). `O=C(Nc1nc(-c2ccncc2)cs1)C1COc2ccccc2O1` (centres undefined): the max response, negative = inhibition was -4.88% (inactive). The same measure, in the same setting: the value for `CCOc1ccc(Nc2oc(/C=C/c3ccc(F)cc3)nc2C#N)cc1` was -13.4% (inactive); that for `CCOC(=O)c1ccc(NC(=O)C2CCN(S(=O)(=O)c3ccc4c(c3)CCCC(=O)N4)CC2)cc1` was 1.28% (inactive); that for `COc1ccccc1NC(=O)CSC1=Nc2ccccc2C2=NC(CC(=O)NCc3cccs3)C(=O)N12` (centres undefined) was -5.88% (inactive). `Cc1ccccc1-c1nc(CS(=O)(=O)CC(=O)Nc2cc(Cl)cc(Cl)c2)c(C)o1`: the max response, negative = inhibition was -28.1% (inactive). On the same count and under the same terms, next, `O=C(NCCc1ccccc1)c1ccc2c(c1)N(Cc1ccc(F)cc1)C(=O)c1ccccc1S2(=O)=O`: 2.91% (inactive).

Turning to `Cc1ccc(Cc2cnc(NC(=O)/C(C#N)=C/c3ccc(-c4cccc([N+](=O)[O-])c4)o3)s2)cc1`, the Potency is 3.16 µM (active). As to `CCN(CCCNC(=O)c1cc2cc3cc(OC)ccc3nc2s1)c1ccccc1`, the max response, negative = inhibition is 0.913% (inactive). With `CN(Cc1ccccc1)C(=O)c1cn(C)c2ccc(S(=O)(=O)N3CCCCC3)cc2c1=O`, the max response, negative = inhibition is -10.3% (inactive).

For the compound `O=C(c1ccc(Cl)cc1)c1cnc(Nc2ccccc2)s1`, the Potency is 15.8 µM (active).

Consider `Cc1ccc(NC(=O)CN2C(=O)C(c3ccc(F)cc3)=NC23CCCCCC3)c(C)c1`, for which the max response, negative = inhibition was 4.08% (inactive). Consider `CCNC(=O)c1cc2n(n1)CCCN(Cc1ccc(C)cc1)C2=O`, for which the max response, negative = inhibition is 4.87% (inactive).

Consider `c1ccc(CSc2nnc(-c3ccco3)c(-c3ccco3)n2)cc1`, for which the Potency is 15.8 µM (active). As to `Cn1c(=O)c2c(SCC(=O)N3CCc4ccccc43)nc(-c3ccc(Cl)cc3)nc2n(C)c1=O`, the max response, negative = inhibition was 16.5% (inactive). As to `O=C(c1cc2sccc2n1Cc1ccc(F)cc1)N1CCc2ccccc21`, the Potency is 25.1 µM (active). `COc1ccc(S(=O)(=O)NCc2cccn2Cc2cccc(C)c2)cc1Cl`: the max response, negative = inhibition is 6.08% (inactive). The same measure, in the same setting: next, `O=C(CC(c1cccs1)N1Cc2ccccc2C1=O)Nc1ccc(F)cc1F` (centres undefined): -15.6% (inactive).

Take `CCN(Cc1ccccc1)S(=O)(=O)c1ccc2c(c1)CCCN2C(C)=O`: the max response, negative = inhibition is 12.3% (inactive). `Cc1csc(NC(=S)Nc2cccc(Cl)c2)n1`: the max response, negative = inhibition is -0.724% (inactive). Still for that read-out and setting: the value for `CCOC(=O)c1ccc(COC(=O)c2cc(=O)[nH]c3ccccc23)o1` was -5.71% (inactive). For `COc1ccccc1NC(=O)c1oc2ccccc2c1NC(=O)C(C)C`, the max response, negative = inhibition is -10.9% (inactive). With `O=C(Nc1ccc2nc(SCC(=O)N3CCCc4ccccc43)sc2c1)c1ccc(Cl)cc1`, the Potency was 10 µM (active). Same read-out and setting: the value for `O=C(Nc1ccc2c(c1)OCO2)c1sc2cc(Cl)ccc2c1Cl` was 10 µM (active).

For the compound `Cc1nn(CC(=O)NCCc2ccccc2)c(=O)c2c1sc1ccccc12`, the max response, negative = inhibition is -12% (inactive).
